Laboratory results taken from the supplement of paper PMC3545927.
The other results are listed elsewhere or left out. The hit rate among all sequences tested is not known here.

Molecular target: furin, P09958
Test: furin cleavage Z-score vs untreated control; higher = more cleavage, active = 3.5 or more, inactive = 1 or less, 8 variable residues between constant flanks
Procedure, shortened: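 Purified furin cleaved 8-mer peptides that were fused to a cDNA oligonucleotide and held on magnetic beads by their N-terminus. Each 0.01 ml reaction used a 1:10 enzyme:substrate ratio in 50 mM HEPES pH 7.5 with CaCl2 and NaCl and ran 7.5, 15 or 30 min. Released DNA was adapter-tagged by PCR and sequenced, and read counts gave abundance. The cleavage Z-score came from log counts against furin-free reactions, lowess-adjusted and scaled by median absolute deviation.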

Chain of furin, P09958 (P09958 whole entry): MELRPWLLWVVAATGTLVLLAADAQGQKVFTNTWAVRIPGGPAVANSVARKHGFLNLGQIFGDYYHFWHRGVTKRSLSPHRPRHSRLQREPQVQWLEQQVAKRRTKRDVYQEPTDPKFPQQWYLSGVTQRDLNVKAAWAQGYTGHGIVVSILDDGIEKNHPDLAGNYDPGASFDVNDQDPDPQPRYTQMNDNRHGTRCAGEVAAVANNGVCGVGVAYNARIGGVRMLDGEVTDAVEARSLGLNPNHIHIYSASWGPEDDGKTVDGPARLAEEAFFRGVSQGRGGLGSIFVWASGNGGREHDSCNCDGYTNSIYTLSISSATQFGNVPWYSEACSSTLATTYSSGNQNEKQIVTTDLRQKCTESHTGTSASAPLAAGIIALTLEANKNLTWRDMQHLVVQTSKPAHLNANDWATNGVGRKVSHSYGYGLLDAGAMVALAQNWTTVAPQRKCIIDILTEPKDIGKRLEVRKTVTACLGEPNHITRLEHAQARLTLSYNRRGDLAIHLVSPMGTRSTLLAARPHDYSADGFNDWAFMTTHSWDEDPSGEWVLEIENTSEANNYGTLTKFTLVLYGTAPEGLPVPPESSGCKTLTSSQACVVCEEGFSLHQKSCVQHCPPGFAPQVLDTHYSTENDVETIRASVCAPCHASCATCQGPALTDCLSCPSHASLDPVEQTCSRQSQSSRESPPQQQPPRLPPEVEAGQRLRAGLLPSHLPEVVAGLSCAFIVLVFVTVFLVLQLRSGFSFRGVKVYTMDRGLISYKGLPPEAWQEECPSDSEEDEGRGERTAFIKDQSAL

**Q.** For CASTLPGNPAAGNASASA [HC1050], which “furin cleavage Z-score” value (7.5 min) is on record?
**A.** -1.13 (inactive)

**Q.** What about the “furin cleavage Z-score” value (15 min) of the same sequence?
**A.** 0.099 (inactive)

**Q.** And the “furin cleavage Z-score” value (30 min)?
**A.** -1.54 (inactive)

**Q.** Which results are given for CARSRRAQPPAGNASASA [FS-2814]?
**A.** furin cleavage Z-score (7.5 min): 3.03; furin cleavage Z-score (15 min): 4.42 (active); furin cleavage Z-score (30 min): 4.27 (active)

**Q.** What does the source list for CARSRRWKVKAGNASASA [FS-3211]?
**A.** furin cleavage Z-score (7.5 min): 1.85; furin cleavage Z-score (15 min): -0.535 (inactive); furin cleavage Z-score (30 min): 0.212 (inactive)

**Q.** What does the source list for CARSRRCTCFAGNASASA [FS-2187]?
**A.** furin cleavage Z-score (7.5 min): -0.747 (inactive); furin cleavage Z-score (15 min): -0.988 (inactive); furin cleavage Z-score (30 min): -0.963 (inactive)

**Q.** What does the source list for CARSRRALPPAGNASASA [FS-2239]?
**A.** furin cleavage Z-score (7.5 min): 7.76 (active); furin cleavage Z-score (15 min): 7.46 (active); furin cleavage Z-score (30 min): 7.12 (active)

**Q.** With CARSRRKLMVAGNASASA [FS-2817] as the sequence, how does the “furin cleavage Z-score” value (7.5 min) read?
**A.** -1.98 (inactive)

**Q.** And the “furin cleavage Z-score” value (15 min)?
**A.** -0.17 (inactive)

**Q.** What about the “furin cleavage Z-score” value (30 min) of the same sequence?
**A.** -0.107 (inactive)

**Q.** How did the “furin cleavage Z-score” value (7.5 min) turn out when CARSRRNVVMAGNASASA [FS-2382] was run?
**A.** 5.51 (active)

**Q.** And the “furin cleavage Z-score” value (15 min)?
**A.** 8.6 (active)

**Q.** And the “furin cleavage Z-score” value (30 min)?
**A.** 7.9 (active)

**Q.** Which “furin cleavage Z-score” value (7.5 min) does the source give for CARSRRCLRDAGNASASA [FS-2607] here?
**A.** 4.81 (active)

**Q.** And the “furin cleavage Z-score” value (15 min)?
**A.** 5.74 (active)

**Q.** And the “furin cleavage Z-score” value (30 min)?
**A.** 5.33 (active)

**Q.** CASTPCSYHLAGNASASA [HC2529] was tested. Which “furin cleavage Z-score” value (7.5 min) did it give?
**A.** 0.0863 (inactive)

**Q.** And the “furin cleavage Z-score” value (15 min)?
**A.** 1

**Q.** What about the “furin cleavage Z-score” value (30 min) of the same sequence?
**A.** 1.34

**Q.** How did the “furin cleavage Z-score” value (7.5 min) turn out when CAEVVTSFWVAGNASASA [HC2207] was run?
**A.** -0.594 (inactive)

**Q.** And the “furin cleavage Z-score” value (15 min)?
**A.** 1.74

**Q.** And the “furin cleavage Z-score” value (30 min)?
**A.** -0.243 (inactive)

**Q.** Which results are given for CASIPCSAHLAGNASASA [HC2484]?
**A.** furin cleavage Z-score (7.5 min): 0.328 (inactive); furin cleavage Z-score (15 min): 0.418 (inactive); furin cleavage Z-score (30 min): 0.274 (inactive)

**Q.** For CAVVCCAMSYAGNASASA [HC101], which “furin cleavage Z-score” value (7.5 min) is on record?
**A.** 1.72

**Q.** What about the “furin cleavage Z-score” value (15 min) of the same sequence?
**A.** 0.536 (inactive)

**Q.** And the “furin cleavage Z-score” value (30 min)?
**A.** 0.579 (inactive)

**Q.** Which “furin cleavage Z-score” value (7.5 min) does the source give for CASVPAEILRAGNASASA [HC1295] here?
**A.** 0.956 (inactive)

**Q.** And the “furin cleavage Z-score” value (15 min)?
**A.** 1.63

**Q.** And the “furin cleavage Z-score” value (30 min)?
**A.** 1.9

**Q.** How did the “furin cleavage Z-score” value (7.5 min) turn out when CAYDAGCAWYAGNASASA [HC921] was run?
**A.** 1.18

**Q.** And the “furin cleavage Z-score” value (15 min)?
**A.** 0.654 (inactive)

**Q.** And the “furin cleavage Z-score” value (30 min)?
**A.** 0.883 (inactive)

**Q.** How did the “furin cleavage Z-score” value (7.5 min) turn out when CALVSFLVFFAGNASASA [HC543] was run?
**A.** -1.85 (inactive)

**Q.** And the “furin cleavage Z-score” value (15 min)?
**A.** -1.89 (inactive)

**Q.** And the “furin cleavage Z-score” value (30 min)?
**A.** -0.773 (inactive)

**Q.** Which “furin cleavage Z-score” value (7.5 min) does the source give for CARSRRTWELAGNASASA [FS-3265] here?
**A.** -1.05 (inactive)

**Q.** What about the “furin cleavage Z-score” value (15 min) of the same sequence?
**A.** 3.1

**Q.** What about the “furin cleavage Z-score” value (30 min) of the same sequence?
**A.** 1.34

**Q.** For CARSNRDVFVAGNASASA [FS-1975], which “furin cleavage Z-score” value (7.5 min) is on record?
**A.** 1.39

**Q.** What about the “furin cleavage Z-score” value (15 min) of the same sequence?
**A.** 1.28

**Q.** What about the “furin cleavage Z-score” value (30 min) of the same sequence?
**A.** 0.58 (inactive)

**Q.** With CAPPSRRRRPAGNASASA [FS-1052] as the sequence, how does the “furin cleavage Z-score” value (7.5 min) read?
**A.** 0.863 (inactive)

**Q.** And the “furin cleavage Z-score” value (15 min)?
**A.** 0.662 (inactive)

**Q.** What about the “furin cleavage Z-score” value (30 min) of the same sequence?
**A.** 0.635 (inactive)

**Q.** How did the “furin cleavage Z-score” value (7.5 min) turn out when CARSRRTICVAGNASASA [FS-3239] was run?
**A.** 3.04

**Q.** And the “furin cleavage Z-score” value (15 min)?
**A.** 0.821 (inactive)

**Q.** What about the “furin cleavage Z-score” value (30 min) of the same sequence?
**A.** 3.9 (active)

**Q.** What does the source list for CARSRKAVDWAGNASASA [FS-2238]?
**A.** furin cleavage Z-score (7.5 min): -0.617 (inactive); furin cleavage Z-score (15 min): 2.48; furin cleavage Z-score (30 min): 2.21

**Q.** How did the “furin cleavage Z-score” value (7.5 min) turn out when CARSFRSVTSAGNASASA [FS-3234] was run?
**A.** -0.371 (inactive)

**Q.** And the “furin cleavage Z-score” value (15 min)?
**A.** 0.166 (inactive)

**Q.** What about the “furin cleavage Z-score” value (30 min) of the same sequence?
**A.** 0.853 (inactive)

**Q.** How did the “furin cleavage Z-score” value (7.5 min) turn out when CARSRKIAESAGNASASA [FS-2526] was run?
**A.** -1.24 (inactive)

**Q.** And the “furin cleavage Z-score” value (15 min)?
**A.** -0.08 (inactive)

**Q.** What about the “furin cleavage Z-score” value (30 min) of the same sequence?
**A.** -0.238 (inactive)

**Q.** What does the source list for CARSRRAVSVAGNASASA [FS-2815]?
**A.** furin cleavage Z-score (7.5 min): 4.34 (active); furin cleavage Z-score (15 min): 4.32 (active); furin cleavage Z-score (30 min): 4.26 (active)

**Q.** What does the source list for CARSRRAATSAGNASASA [FS-3092]?
**A.** furin cleavage Z-score (7.5 min): 10.1 (active); furin cleavage Z-score (15 min): 11.9 (active); furin cleavage Z-score (30 min): 9.59 (active)

**Q.** Which “furin cleavage Z-score” value (7.5 min) does the source give for CARSRNLGKVAGNASASA [HC218] here?
**A.** 1.83

**Q.** What about the “furin cleavage Z-score” value (15 min) of the same sequence?
**A.** 3.1

**Q.** And the “furin cleavage Z-score” value (30 min)?
**A.** 0.167 (inactive)

**Q.** Which “furin cleavage Z-score” value (7.5 min) does the source give for CARSRRRRRPAGNASASA [FS-1407] here?
**A.** 4.05 (active)

**Q.** What about the “furin cleavage Z-score” value (15 min) of the same sequence?
**A.** 4.27 (active)

**Q.** And the “furin cleavage Z-score” value (30 min)?
**A.** 4.75 (active)

**Q.** For CASQGRRRRPAGNASASA [FS-194], which “furin cleavage Z-score” value (7.5 min) is on record?
**A.** -0.188 (inactive)

**Q.** And the “furin cleavage Z-score” value (15 min)?
**A.** 0.828 (inactive)

**Q.** And the “furin cleavage Z-score” value (30 min)?
**A.** 0.793 (inactive)
